Data from PubChem BioAssay (Tox21).
Records with an inconclusive call do not appear. Entries that show only a call come without a potency. A number with no mark means an inactive call. Active and inactive are the calls of the source. Calls come from the whole dose curve.

target: Progesterone receptor (Homo sapiens) (UniProt P06401); experiment: qHTS assay to identify small molecule agonists of the progesterone receptor (PR) signaling pathway (AID 1346784); conditions: PR-UAS-bla HEK293T, beta-lactamase FRET ratio, 16 h; series mostly up to 92.4 µM; activation: at the top concentration; note: nearly all actives have a fitted effect of over 30% in size
Source text: U.S. Tox21 Program National Center for Advancing Translational Sciences [NCATS] NIH Chemical Genomics Center [NCGC] U.S. Environmental Protection Agency [EPA] National Institutes of Environmental Health Sciences [NIEHS] National Toxicology Program [NTP] U.S. Food and Drug Administration [FDA] […] Endocrine disrupting chemicals (EDCs) and their interactions with steroid hormone receptors like PR causes disruption of normal endocrine function. To identify the compounds that activate PR signaling, a PR-UAS-bla GripTite cell line i.e. PR-UAS-bla HEK 293T (Invitrogen, Carlsbad, CA, USA) containing a beta-lactamase reporter gene under the control of an Upstream Activator Sequence (UAS) was used to screen Tox21 10K compound library.
Tox21 Assay Protocol Summary: PR-UAS-bla HEK 293T cells were dispensed at 3,000 cells/5 uL of assay medium containing 2% charcoal stripped FBS per well into black wall/clear-bottom 1536-well plates using a Multidrop Combi (ThermoFisher Scientific, Waltham, MA) dispenser. After the assay plates were incubated at a 37C and 5% CO2 for 6hr, 23 nL of compounds dissolved in DMSO, positive controls or DMSO only was transferred to the assay plate by a Pintool station (Kalypsys, San Diego, CA). The plates were incubated at 37C and 5% CO2 for 16hr. Then 1 uL of LiveBLAzer B/G FRET substrate was added using a BioRAPTR FRD (Flying Reagent Dispenser, Aurora Discovery, San Diego, CA). After the plates were incubated at room temperature for 2 hours, fluorescence intensity was measured by an Envision plate reader (PerkinElmer, Shelton, CT).

Sequence of Progesterone receptor (Homo sapiens) (P06401 whole entry, looked up): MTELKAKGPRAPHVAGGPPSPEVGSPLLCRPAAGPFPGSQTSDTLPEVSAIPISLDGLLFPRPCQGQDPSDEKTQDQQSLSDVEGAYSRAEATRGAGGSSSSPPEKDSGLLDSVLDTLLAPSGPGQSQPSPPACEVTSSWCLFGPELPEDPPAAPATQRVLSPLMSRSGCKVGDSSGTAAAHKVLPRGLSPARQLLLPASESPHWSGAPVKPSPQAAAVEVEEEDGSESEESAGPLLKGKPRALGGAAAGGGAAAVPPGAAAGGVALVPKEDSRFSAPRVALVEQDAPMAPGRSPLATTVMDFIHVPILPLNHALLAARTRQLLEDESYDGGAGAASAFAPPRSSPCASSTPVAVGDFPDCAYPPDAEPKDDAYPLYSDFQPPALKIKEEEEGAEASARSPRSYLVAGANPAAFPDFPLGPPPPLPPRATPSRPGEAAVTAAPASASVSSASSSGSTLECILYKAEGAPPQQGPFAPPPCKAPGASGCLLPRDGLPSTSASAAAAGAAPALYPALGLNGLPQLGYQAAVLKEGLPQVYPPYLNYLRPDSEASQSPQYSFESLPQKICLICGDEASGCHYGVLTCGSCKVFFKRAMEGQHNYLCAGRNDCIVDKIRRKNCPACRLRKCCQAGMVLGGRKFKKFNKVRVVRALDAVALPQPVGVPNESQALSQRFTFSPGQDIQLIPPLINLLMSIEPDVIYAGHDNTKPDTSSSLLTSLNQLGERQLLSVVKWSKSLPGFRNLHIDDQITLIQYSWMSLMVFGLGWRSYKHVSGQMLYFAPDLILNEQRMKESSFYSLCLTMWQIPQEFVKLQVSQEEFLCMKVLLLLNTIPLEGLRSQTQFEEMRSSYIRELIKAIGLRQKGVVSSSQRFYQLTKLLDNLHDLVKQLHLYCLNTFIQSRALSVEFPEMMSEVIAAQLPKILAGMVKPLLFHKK

With CCC(C)c1ccc(O)cc1 (stereo not given) as the compound, how does the Potency read?
Its Potency is “inactive”.

Nc1c(Cl)cc([N+](=O)[O-])cc1Cl was tested. Which Potency did it give?
Its Potency is “inactive”.

For CCCCN(CC)c1c([N+](=O)[O-])cc(C(F)(F)F)cc1[N+](=O)[O-], which Potency is on record?
The Potency was “inactive”.

How did the Potency turn out when C=CCN(CC=C)C(=O)C(Cl)Cl was run?
Its Potency is “inactive”.

NNC(=S)NN was tested. Which Potency did it give?
Its Potency is “inactive”.

c1nc[nH]n1 was tested. Which Potency did it give?
The Potency was “inactive”.

CC1(C)C(C=C(Cl)Cl)C1C(=O)OC(C#N)c1cccc(Oc2ccccc2)c1 (stereo not given) was tested. Which Potency did it give?
Its Potency is “inactive”.

Which Potency does the source give for CCCCCCCCOC(=O)c1ccccc1C(=O)OCCCCCCCC here?
The Potency was “inactive”.

With Cc1cccc(N)c1N as the compound, how does the Potency read?
Its Potency is “inactive”.

Which Potency does the source give for CCN(CC)N=O here?
The Potency was “inactive”.

Which Potency does the source give for O=S(=O)(Oc1ccc(Cl)cc1)c1ccc(Cl)cc1 here?
Its Potency is “inactive”.

Cc1ccccc1[N+](=O)[O-] was tested. Which Potency did it give?
The Potency was “inactive”.

Which “activation” value does the source give for O=C(CCl)c1ccccc1 here?
The value was 0.269%.

Which Potency does the source give for Cc1c(COC(=O)[C@@H]2[C@H](/C=C(\Cl)C(F)(F)F)C2(C)C)cccc1-c1ccccc1 here?
The Potency was “inactive”.

For Cc1ccc(N)c(N)c1, which Potency is on record?
The Potency was “inactive”.

With CC(C)Oc1cc(-n2nc(C(C)(C)C)oc2=O)c(Cl)cc1Cl as the compound, how does the Potency read?
The Potency was “inactive”.

With O=P(Oc1ccccc1)(Oc1ccccc1)Oc1ccccc1 as the compound, how does the Potency read?
Its Potency is “inactive”.

How did the Potency turn out when c1cc(OCC2CO2)ccc1Cc1ccc(OCC2CO2)cc1 (stereo not given) was run?
Its Potency is “inactive”.

CCCCNC(=O)n1c(NC(=O)OC)nc2ccccc21 was tested. Which “activation” value did it give?
Its value is -4.1%.

CCc1cccc(CC)c1N(COC)C(=O)CCl was tested. Which Potency did it give?
Its Potency is “inactive”.

How did the “activation” value turn out when CC(C)=CC1C(C(=O)OCc2coc(Cc3ccccc3)c2)C1(C)C (stereo not given) was run?
Its value is 0.417%.

ClC1C(Cl)C(Cl)C(Cl)C(Cl)C1Cl (stereo not given) was tested. Which Potency did it give?
The Potency was “inactive”.

For COP(=O)(OC)OC, which Potency is on record?
Its Potency is “inactive”.

Which Potency does the source give for Nc1cccnc1 here?
Its Potency is “inactive”.

With C=CCc1ccc2c(c1)OCO2 as the compound, how does the Potency read?
Its Potency is “inactive”.

Nc1ccc(-c2ccccc2)cc1 was tested. Which “activation” value did it give?
The value was 3.02%.

CCN(N=O)C(N)=O was tested. Which “activation” value did it give?
Its value is -0.0957% [at 42.5 µM].

For COC(=O)c1sccc1S(=O)(=O)NC(=O)Nc1nc(C)nc(OC)n1, which Potency is on record?
Its Potency is “inactive”.

For O=[N+]([O-])c1cccc2ccccc12, which Potency is on record?
The Potency was “inactive”.

With Oc1c(Cl)c(Cl)c(Cl)c(Cl)c1Cl as the compound, how does the “activation” value read?
The value was 10.3% [at 42.5 µM].

With O=C(NC(=O)c1c(F)cccc1F)Nc1ccc(Cl)cc1 as the compound, how does the Potency read?
The Potency was “inactive”.

For O=[N+]([O-])c1ccc(O)c([N+](=O)[O-])c1, which Potency is on record?
Its Potency is “inactive”.

With N#CCCCl as the compound, how does the Potency read?
The Potency was “inactive”.

COP(=S)(OC)Oc1ccc([N+](=O)[O-])cc1 was tested. Which Potency did it give?
Its Potency is “inactive”.

With O=C(O)C(F)(F)C(F)(F)C(F)(F)C(F)(F)C(F)(F)C(F)(F)C(F)(F)F as the compound, how does the Potency read?
The Potency was “inactive”.

For CCC(C)c1cc([N+](=O)[O-])cc([N+](=O)[O-])c1O (stereo not given), which “activation” value is on record?
The value was -0.814%.

How did the Potency turn out when c1ccc(NNc2ccccc2)cc1 was run?
Its Potency is “inactive”.

For O=c1oc2ccccc2c(O)c1C(CC(O)c1ccc(-c2ccc(Br)cc2)cc1)c1ccccc1 (stereo not given), which “activation” value is on record?
Its value is 2.94% [at 42.5 µM].

How did the Potency turn out when NCc1cccnc1 was run?
The Potency was “inactive”.

With Nc1ccc(-c2ccc(N)c(N)c2)cc1N as the compound, how does the “activation” value read?
The value was 1.14%.
